Results filed as inconclusive are left out. Entries that show only a call come without a potency. The source made the active and inactive calls. Calls follow the shape of the full dose curve.
Experiments:
[1] = Primary qHTS for inhibitors of MERS-S pseudo-typed particle cell entry (AID 1479149); conditions: MERS-S pseudotyped particle entry, luciferase; series mostly up to 57.1 µM; also: potency is read from the fitted curve at half-maximal effect; nearly all actives have a fitted effect of over 60% in size
[2] = Primary qHTS for Vero E6 cytotoxicity: counterscreen for inhibitors of SARS-S pseudo-typed particle cell entry (AID 1479150); conditions: cell viability; series mostly up to 57.1 µM; also: potency is read from the fitted curve at half-maximal effect
[3] = Confirmatory qHTS for VERO E6 Cytotoxicity Assay: Counterscreen for SARS-CoV-2 CPE Assay (AID 1508605); conditions: cell viability luminescence; series mostly up to 20 µM; also: nearly all actives have a fitted effect of over 60% in size; also: potency is read from the fitted curve at half-maximal effect
[4] = Confirmatory qHTS for activators (rescue) of SARS-CoV-2 Cytopathic Effect (CPE) (AID 1508606); conditions: Vero E6 SARS-CoV-2 CPE rescue, viability luminescence; series mostly up to 20 µM; also: nearly all actives have a fitted effect of over 70% in size; also: potency is read from the fitted curve at half-maximal effect
[5] = Primary qHTS for Huh7 cytotoxicity: counterscreen for inhibitors of MERS-S pseudotyped particle cell entry (AID 1479147); conditions: cell viability read-out; series mostly up to 57.1 µM

CC(C(O)c1ccccc1)N(C)CCOC(c1ccccc1)c1ccccc1 (configuration not stated)
Potency [1]: 22.4 µM (active)
Potency [2]: inactive
Potency [3]: inactive
Potency [4]: 10 µM (active)

COc1ccc2cc1Oc1ccc(cc1)C[C@H]1c3c(cc4c(c3Oc3cc5c(cc3OC)CCN(C)[C@@H]5C2)OCO4)CCN1C
Potency [1]: 3.55 µM (active)
Potency [3]: 11.2 µM (active)
Potency [4]: 1 µM (active)

O=C(CCCN1CCC(O)(c2ccc(Br)cc2)CC1)c1ccc(F)cc1
Potency [2]: inactive

CC1CCCCN1CCCOC(=O)c1ccc(OC2CCCCC2)cc1 (configuration not stated)
Potency [5]: inactive
Potency [2]: inactive
Potency [3]: inactive
Potency [4]: 8.91 µM (active)

CN(C(=O)CN(CCO)CC(=O)N(C)C(C)(C)Cc1ccccc1)C(C)(C)Cc1ccccc1
Potency [2]: inactive

O=c1c(-c2ccccc2)c1-c1ccccc1
Potency [2]: inactive

CCCCC1C(=O)N(c2ccccc2)N(c2ccc(O)cc2)C1=O (configuration not stated)
Potency [2]: 22.4 µM (active)

CCC(C)(C)c1ccc(CC(C)CN2C[C@@H](C)O[C@@H](C)C2)cc1 (some centres not stated)
Potency [2]: inactive

CCC(=O)c1ccc2c(c1)N(CCCN(C)C)c1ccccc1S2
Potency [2]: inactive
Potency [3]: inactive
Potency [4]: 11.2 µM (active)

O=C(Oc1cccc2cccnc12)c1ccccc1
Potency [1]: 12.6 µM (active)
Potency [2]: 5.62 µM (active)

CCN(CC)CCCC(C)Nc1c2ccc(Cl)cc2nc2ccc(OC)cc12 (configuration not stated)
Potency [3]: 11.2 µM (active)
Potency [4]: inactive

O=C(CCC1CCN(Cc2ccccc2)CC1)c1ccc2c(c1)NCCCC2
Potency [2]: inactive
Potency [3]: inactive

Cc1ccc2nc(N)[nH]c(=O)c2c1Sc1ccncc1
Potency [2]: inactive

CN1CCCN(C(c2ccccc2)c2ccc(Cl)cc2)CC1 (configuration not stated)
Potency [2]: inactive
Potency [4]: 10 µM (active)

CN1CCCC(n2nc(Cc3ccc(Cl)cc3)c3ccccc3c2=O)CC1 (configuration not stated)
Potency [2]: inactive

CC1=CC(=O)c2ccccc2C1=O
Potency [2]: inactive

COC(=O)C1=C(C)NC(C)=C(C(=O)O[C@@H]2CCCN(Cc3ccccc3)C2)[C@@H]1c1cccc([N+](=O)[O-])c1
Potency [3]: 11.2 µM (active)
Potency [4]: inactive

Source: PubChem BioAssay (NCATS)
